According to article PMC4336329 (PLoS ONE, 2015):
In all, about 310,000 compounds went through this assay and about 14,000 (4.5%) showed an effect of 50% or more. The effect is printed as a negative number. What follows is part of a selection rich in strong results, with near analogues and random picks from the rest.

biological target: human ether-à-go-go-related gene (hERG) potassium channel (human, UniProt Q12809); assay: primary screen, population patch clamp on CHO cells stably expressing hERG; higher = less effect of the substance
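Also: peak tail current of the secondary pulse compared with the same well before compound.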

Chain of human ether-à-go-go-related gene (hERG) potassium channel (Q12809 whole entry, looked up): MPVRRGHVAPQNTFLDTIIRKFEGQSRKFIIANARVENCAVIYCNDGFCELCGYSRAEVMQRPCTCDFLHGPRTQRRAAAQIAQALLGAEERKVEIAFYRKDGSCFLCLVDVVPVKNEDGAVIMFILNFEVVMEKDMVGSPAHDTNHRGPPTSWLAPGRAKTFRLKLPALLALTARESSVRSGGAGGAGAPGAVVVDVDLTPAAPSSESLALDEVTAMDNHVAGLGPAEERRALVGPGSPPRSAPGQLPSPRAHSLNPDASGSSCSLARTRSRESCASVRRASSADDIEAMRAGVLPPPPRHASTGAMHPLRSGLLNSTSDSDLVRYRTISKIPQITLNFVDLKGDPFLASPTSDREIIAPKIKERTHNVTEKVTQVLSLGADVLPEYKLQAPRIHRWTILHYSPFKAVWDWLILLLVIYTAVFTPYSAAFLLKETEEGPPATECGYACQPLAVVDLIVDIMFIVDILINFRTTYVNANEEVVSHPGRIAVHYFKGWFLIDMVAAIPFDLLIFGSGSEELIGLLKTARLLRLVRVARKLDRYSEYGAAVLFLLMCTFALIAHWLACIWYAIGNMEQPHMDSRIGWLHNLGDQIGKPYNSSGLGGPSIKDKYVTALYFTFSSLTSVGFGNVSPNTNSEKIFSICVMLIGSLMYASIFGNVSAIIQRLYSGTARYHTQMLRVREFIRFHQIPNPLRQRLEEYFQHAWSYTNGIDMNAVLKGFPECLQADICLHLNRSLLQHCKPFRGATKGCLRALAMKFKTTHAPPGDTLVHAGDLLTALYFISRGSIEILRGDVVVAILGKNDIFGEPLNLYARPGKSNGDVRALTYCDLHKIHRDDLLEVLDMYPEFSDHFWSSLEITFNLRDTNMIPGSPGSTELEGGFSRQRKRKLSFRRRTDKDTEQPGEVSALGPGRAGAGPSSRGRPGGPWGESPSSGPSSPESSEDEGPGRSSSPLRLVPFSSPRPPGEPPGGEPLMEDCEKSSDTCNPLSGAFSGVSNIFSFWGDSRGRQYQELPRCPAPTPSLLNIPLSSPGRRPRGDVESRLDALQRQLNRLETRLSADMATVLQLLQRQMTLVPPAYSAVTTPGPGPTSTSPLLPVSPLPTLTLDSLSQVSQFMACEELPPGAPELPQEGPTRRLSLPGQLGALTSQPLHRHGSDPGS

SMILES | hERG current change (%, negative = inhibition) at 10uM [%]
O=C(CN(C(=O)c1csnn1)c1ccccc1)NCCc1ccccc1 | -15
CCOC(=O)C1=CCN(Cc2ccccc2)CC1.Cl | 12.8
CCc1ccccc1NC(=O)CN1CCN(C(=O)COc2ccccc2C#N)CC1 | -34.6
CC(C)Cn1nc(-c2ccccc2)c2ccccc2c1=O | 20.1
Cc1ccc(-n2cc(CN(C)Cc3ncc[nH]3)c(-c3cccc(C)c3)n2)cc1 | -34.8
CCOC(=O)C1CCN(C(=O)c2cc(-c3ccncc3)nc3ccccc23)CC1 | -67.2
Clc1ccc(CNCc2cccs2)cc1Cl | 7.52
CC(C)(C)C(=O)Nc1ccc(F)cc1[N+](=O)[O-] | 5.56
COc1ccc(CCC(=O)c2ccc(OC)cc2)cc1 | -1.41
COc1cc(CN2CCCC(C(=O)c3ccc4c5c(cccc35)CC4)C2)cc(OC)c1O (centres unmarked) | -53
N#Cc1cccc(C(c2nnnn2CCc2ccccc2)N2CCN(C3CCCCC3)CC2)c1 (centres unmarked) | -61
CN(Cc1ccccc1F)c1nc(-c2cccnc2)nc2ccccc12 | 3.92
O=C(CNC(=O)N1CC(=O)Nc2ccccc21)NCc1cccc(Cl)c1 | 12.8
COc1ccc(CCNc2cc(C)[nH]c(=O)c2)cc1OC | 29.6
CC(Sc1nnc(CN2CCCC2)n1Cc1ccccc1)C(=O)Nc1ccc(F)cc1 (centres unmarked) | -61.4
CC1(C(=O)OCC(=O)Nc2cccc(S(=O)(=O)NC3=NCCCCC3)c2)CC1(Cl)Cl (centres unmarked) | 10.7
CC(C)C[C@H]1CN=C(Nc2ccccc2)N1CC1CCC1 | -30.2
C[C@H](NC(=O)c1cc2c([nH]c3ccccc32)c(-c2ccccc2)n1)C(=O)O | 11.8
CN1C(=O)c2ccc(NC(=O)CCS(=O)(=O)c3ccccc3)cc2C1=O | -3.01
CCOc1ccc(CNC(=O)CN2C(=O)C(c3ccccc3)Oc3cccnc32)cc1 (centres unmarked) | -3.6
NC(=O)CSc1nc(-c2ccccc2)nc2c1CCCC2 | 5.92
CCCCCCCNC(=O)CN1C(=O)CSc2ccc(S(=O)(=O)N3CCOCC3)cc21 | -17.7
CCO[C@H]1OC(C(=O)NCc2nc3ccccc3[nH]2)=C[C@@H](c2cn(C(C)=O)c3ccccc23)[C@@H]1CCCO | -49.7
O=C(Nc1ccnn1C1CCN(Cc2cccc(OCCO)c2)CC1)C1CC1 | 0.219

SMILES | hERG current change (%, negative = inhibition) at 10uM [%]
Cn1nc(C(=O)N2CCOCC2)c([N+](=O)[O-])c1C(=O)N1CCOCC1 | -54.4
CC(C)(C)NCC(O)(c1ccc(Cl)cc1)c1ccc(Cl)cc1 | -13.8
COc1ccc(-c2[nH]nc3c2C(c2ccccc2OC(=O)N2CCOCC2)C(C#N)=C(N)O3)cc1 (centres unmarked) | 4.69
CN(C)CCNS(=O)(=O)c1ccc(N2CCN(c3ccc(F)cc3)CC2)c([N+](=O)[O-])c1 | -62.4
Cn1c(Sc2ccc(C(F)(F)F)cc2[N+](=O)[O-])nnc1-c1ccccc1 | -62.8
CCCCn1nnc(NC(=S)NC(=O)c2cccs2)n1 | 9.16
Cc1ccc(C)c(NC(=O)CSc2nc(=O)n(CCN3CCOCC3)c3c2CCCC3)c1 | -24.2
COCCCN1CN(S(=O)(=O)c2ccc(Cl)cc2)c2nc3ccccc3nc21 | -32.7
Cc1ccc(CNC(=O)CNC(=O)c2ccc(Br)o2)cc1 | 5.03
O=C(OCc1ccc([N+](=O)[O-])cc1)c1ccccn1 | -28.2
COc1cccc(N2CCN(C(=O)CCc3nnc4ccc(N5CCOCC5)nn34)CC2)c1 | -7.05
Cn1c(=O)n(C)c2cc(NS(=O)(=O)c3ccc(F)cc3)ccc21 | 1.38
Cc1cc(C)cc(N(CCC#N)C(=O)CSc2n[nH]c(N)n2)c1 | 12.6
COCCCNC(=O)c1cc(Sc2ccc(F)cc2)nc2ccccc12 | -26.9
COc1ccc2cc3cc(C(=O)NCCCN4CCc5ccccc5C4)sc3nc2c1 | -32.7
COc1ccc(C(=O)Nc2ccccc2N2CCN(C(=O)C(C)C)CC2)cc1Cl | -30.9
O=C(CCNc1ccc(Cc2ccncc2)cc1)c1cccc([N+](=O)[O-])c1 | 11
Cc1cc(C)nc(NNS(=O)(=O)c2ccc(F)c(Cl)c2)n1 | 0.38
COc1cc(/C=N/NC(=O)c2ccccn2)ccc1OC(=O)c1ccccc1Br | -1.22
O=[N+]([O-])c1ccc(NCCNCCOc2nonc2-c2ccccc2)c([N+](=O)[O-])c1 | -68.6
CCCn1nnc(NC(=O)c2ccc(-c3cc(Cl)ccc3Cl)o2)n1 | 6.96
CCn1c(SCc2ccc(F)cc2)nnc1C1CCN(S(=O)(=O)c2ccc(OC)cc2)CC1 | -64.3
CCc1ccc(CNc2ccc3c(c2)ncn3C(C)(C)C)cc1 | -36.1
CSc1nc(-c2ccccc2)nc2c1COC(C)(C)C2 | 5.03

SMILES | hERG current change (%, negative = inhibition) at 10uM [%]
c1ccc2c(CN3CCCCC3)c[nH]c2c1 | -38
COc1ccc2c(COC(=O)CNC(=O)C34CC5CC(CC(C5)C3)C4)cc(=O)oc2c1 | -31.4
CN(CC(=O)NCc1cccs1)S(=O)(=O)c1cccc2nsnc12 | 0.981
COc1ccccc1N1CCN(CC(=O)Nc2ccc(CN3CCCCC3)cc2)CC1.Cl | -11.5
COc1cccc(/C=N/NC(=O)c2nnn(-c3nonc3N)c2C(C)C)c1 | 11.4
Cc1ccc(-c2csc3nc[nH]c(=S)c23)cc1C | 27.5
CC1CN(CC(=O)NN=C(c2ccccc2)c2ccccc2)CC(C)O1 (centres unmarked) | 12.8
NC(=O)CSC1=Nc2ccccc2C2=NC(CCC(=O)NCc3ccc(F)cc3)C(=O)N12 (centres unmarked) | 15.1
C/C(=N\NC(=O)COc1ccccc1-c1ccccc1)c1ccccn1 | -6.93
OCCC1CN(CC(c2ccccc2)c2ccccc2)CCN1C1CCCC1 (centres unmarked) | -71.2
CCOC(=O)c1c(NC(=O)C(C)NCc2ccco2)sc2c1CCC(C)C2.O=C(O)C(=O)O (centres unmarked) | -4.23
CCCCCn1c(=O)c(C(=O)c2ccccc2)nc2ccccc21 | -77.6
O=C(/C=C/c1ccco1)N1CCN(S(=O)(=O)c2cccs2)CC1 | -7.4
Cc1sc(NC(=O)c2ccco2)c(C(c2cccnc2)N2CCCC2)c1C (centres unmarked) | -8.45
Cc1ccc(C(=O)Nc2ccc3c(c2)OCO3)cc1S(=O)(=O)N1CCCCC1 | -18.8
CCN(CC)CCNS(=O)(=O)c1ccc(Cl)cc1.Cl | -12.9
COc1ccc(CNC(=O)C[C@H]2C(=O)N(Cc3ccc(OC)cc3)C[C@@H]2Cc2ccccc2)cc1 | -45.9
Cc1ccc(CN2CCN(Cc3cn[nH]c3-c3cccc(F)c3)CC2CCO)o1 (centres unmarked) | -25.8
OCCCNc1nc(-c2ccc(Br)cc2)nnc1-c1ccc(Cl)cc1 | -52.3
CCOc1ccccc1/C=N/NC(=O)c1nnn(-c2nonc2N)c1CN1CCC(C)CC1 | 9.08
O=C(/C=C/c1c(Cl)cccc1Cl)N1CCN(c2ncccn2)CC1 | -72.7
OC(COc1cccc2ccccc12)CN1CCN(c2ccccc2)CC1 (centres unmarked) | -33.2
Cc1sc(NC(=O)c2ccccc2)c(C(c2ccccn2)N2CCN(CCO)CC2)c1C (centres unmarked) | -53.7
CC1CN(c2ccc([N+](=O)[O-])cn2)CC(C)O1 (centres unmarked) | -19.7

SMILES | hERG current change (%, negative = inhibition) at 10uM [%]
Cc1ccc(CN(C(=O)c2ccco2)C(C(=O)NC2CCCC2)c2cccnc2)cc1 (centres unmarked) | -1.98
Cc1ccc(S(=O)(=O)N(CC(O)CN2CCCCC2)c2ccccc2)cc1.Cl (centres unmarked) | -67.9
Cc1ccc(C)c(N2CCN(CCCNC(=O)Cn3cc4c(n3)CCC(C)C4)CC2)c1 (centres unmarked) | -63.4
CCC1CCCCN1CC(=O)Nc1ccc2c(c1)OCCO2 (centres unmarked) | 10.6
O=C1c2ccccc2NC(c2ccc(F)cc2)N1Cc1ccccc1 (centres unmarked) | -9.65
C=CCN1C(=O)c2ccc(C(=O)N(C)CC(=O)Nc3c(C)cccc3C)cc2C1=O | 15.4
CCOC(=O)N1CCN(C(=O)CCC2CCCC2)CC1 | 9.89
COc1ccc(/C=N/N=C2\SC(CC(=O)O)C(=O)N2c2ccccc2)c(OC)c1 (centres unmarked) | 4.13
COC(=O)C1=C(C)Nc2nnnn2C1c1ccccc1Cl (centres unmarked) | -2.51
COc1ccc([C@H]2CC(=O)C=C(c3cccc(Br)c3)C2)cc1 | -1.14
CCN1CCN(c2cc(C)nc(-c3ccccc3O)n2)CC1 | -58.9
COc1ccc(-n2ncc3c2CC(C)(C)CC3NC(=O)c2ccnn2C)cc1 (centres unmarked) | -78
Cc1cccc(OCC(O)CN2CCN(C3CCCCC3)CC2)c1.Cl (centres unmarked) | -50.3
Cn1c(CN2CCCCC2)nc2cc(NS(=O)(=O)c3ccc(F)cc3)ccc21 | -54.2
COc1ccc(NC(=O)C2=CC(c3ccc(OC)c(OC)c3)=NS(=O)(=O)N2C)cc1 | -4
CN1CCCN(C(=O)COc2ccc(F)cc2F)CC1 | -3.55
Fc1ccc(-c2cc(C(F)(F)F)nc(N3CCCCC3)n2)cc1 | 19.5
Cl.OCCNc1nc(N2CCN(c3ccccc3)CC2)nc2ccccc12 | -74.6
O=C(NC(=O)c1cccc(F)c1)OC[C@@H]1CCCN2CCCC[C@H]12 | -36.7
Clc1cccc(CN2CCC(Cc3ccccc3)CC2)c1 | -27.9
Cc1ccc2c(c1)C1CN(C)CCC1N2C(=O)c1cccc(S(=O)(=O)N2CC(C)CC(C)C2)c1.Cl (centres unmarked) | -44.8
Cc1cc(Nc2ccc(C(=O)N3CCCCC3)cc2)c2cccc(C)c2n1 | -23.5
CC12CC3CC(C)(C1)CC(C(=O)NCc1ccncc1)(C3)C2 | 9.2
